In test [1] the target is Luciferin 4-monooxygenase (Photinus pyralis) (UniProt P08659). The experiment in a line: qHTS assay to identify small molecule inhibitors of firefly luciferase (AID 1224835). Also: nearly all actives have a fitted effect of over 25% in size. Also: potency is read from the fitted curve at half-maximal effect. The method, boiled down:
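Inhibition of purified Photinus luciferase is measured by luminescence. Substrate levels (D-luciferin, ATP) sit at their KM values. Each compound is tested in a concentration series.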
On the technique in general: In qHTS, concentration-response curves come from the screen itself.

Test [2] is described as follows: qHTS assay to identify small molecule agonists of the constitutive androstane receptor (CAR) signaling pathway - cell viability counter screen (AID 1224836). Also: nearly all actives have a fitted effect of over 45% in size. Also: potency is read from the fitted curve at half-maximal effect. The method, boiled down: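 Using CellTiter-Fluor, viability of HepG2 cells harbouring hCAR and CYP2B6-2.2kb was measured following 23 h incubation with a 15-concentration compound series plus PK11195 (0.75 uM final).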

Test [3] in a line: qHTS assay to identify small molecule antagonists of the constitutive androstane receptor (CAR) signaling pathway - cell viability counter screen (AID 1224837). Also: nearly all actives have a fitted effect of over 45% in size. Also: potency is read from the fitted curve at half-maximal effect. In outline: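 In quantitative HTS format, compounds at 15 concentrations were applied to HepG2 cells double-transfected with hCAR and CYP2B6-2.2kb under 50 nM CITCO stimulation; live-cell protease activity was read after 23 hr via CellTiter-Fluor.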

The target in test [4] is Nuclear receptor subfamily 1 group I member 3 (Homo sapiens) (UniProt Q14994). The experiment in a line: qHTS assay to identify small molecule antagonists of the constitutive androstane receptor (CAR) signaling pathway (AID 1224838). Also: nearly all actives have a fitted effect of over 40% in size. Also: potency is read from the fitted curve at half-maximal effect. The method, boiled down:
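CITCO-stimulated (50 nM final) HepG2 cells stably transfected with hCAR and CYP2B6-2.2kb luciferase were exposed to compounds at 15 concentrations for 24 h at 37 C/5% CO2. A luciferase reagent was added and luminescence recorded after 30 min.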

For test [5] the target is unchanged. The experiment in a line: qHTS assay to identify small molecule agonists of the constitutive androstane receptor (CAR) signaling pathway (AID 1224839). Also: nearly all actives have a fitted effect of over 15% in size. Also: potency is read from the fitted curve at half-maximal effect.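 As to activation: HepG2 cells stably carrying human CAR and a CYP2B6 luciferase reporter.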 In outline:
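Double-stable HepG2 cells (hCAR, CYP2B6-2.2kb) seeded 4 h before compound addition. Exposure 24 h with 0.75 uM PK11195 final. Luciferase detected by ONE-Glo.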

The nature of test [6]: qHTS assay to identify small molecule antagonists of the estrogen related receptor signaling pathway with the pleiotropic PPARgamma coactivator (PGC) from Tox21 10K library - cell viability counter screen (AID 1224840; active = well fitted cell-killing curve with a large enough effect in the repeat runs, not every such curve was filed as active; also: nearly all actives have a fitted effect of over 40% in size). In outline: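 Viability counter screen, PGC/ERR cells: 17.5 h compound exposure at 37 C, CellTiter-Fluor fluorescence endpoint.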
Test [7] is described as follows: qHTS assay to identify small molecule agonists of the hypoxia (HIF-1) signaling pathway - cell viability counter screen (AID 1224844; calls by dose curve; also: nearly all actives have a fitted effect of over 50% in size; also: potency is read from the fitted curve at half-maximal effect). The method, boiled down:
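Same wells as the HIF-1 reporter screen; ME-180 cells carrying HRE-bla, 17 hr treatment at 37C; CellTiter-Glo luminescence read after 30 min at room temperature.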

Test [8] is described as follows: qHTS assay to identify small molecule agonists of H2AX (AID 1224845; active = well fitted activation curve with a large enough effect in the signal ratio in the repeat runs, not every such curve was filed as active; the % refers to the signal ratio). The method, boiled down: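 Phospho-H2AX Ser139 measured by HTRF (ex 320 nm; em 665 and 620 nm) after 24 hr antibody incubation. Compounds, 15 concentrations, 0.76% DMSO, were applied to CHO-K1 cells for 3hr at 37C before lysis.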
Test [9] in a line: qHTS assay to identify small molecule agonists of the hypoxia (HIF-1) signaling pathway (AID 1224846; active = well fitted activation curve with a large enough effect in the signal ratio in the repeat runs, not every such curve was filed as active; the % refers to the signal ratio). The method, boiled down: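 In ME-180 cells bearing an HRE-bla construct, 17 h treatment with DMSO-dissolved compounds at 37C was followed by CCF4-AM loading to quantify reporter induction.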
Test [10] is described as follows: qHTS RealTime-Glo MT Cell Viability Assay in HepG2 cells - 24 hour (AID 1224867). Also: nearly all actives have a fitted effect of over 50% in size. Also: potency is read from the fitted curve at half-maximal effect. The method, boiled down: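 HepG2 cells (600/well) were dispensed with RealTime-Glo reagents, incubated 5 h at 37 °C, then treated with compounds in DMSO for up to 40 h. Nonlytic NanoLuc luminescence reflecting viable cells was read at each stated time point.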
The nature of test [11]: qHTS RealTime-Glo MT Cell Viability Assay in HEK293 cells - 32 hour (AID 1224868). Also: nearly all actives have a fitted effect of over 50% in size. Also: potency is read from the fitted curve at half-maximal effect. The method, boiled down: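 HEK293 cells seeded with NanoLuc/prosubstrate reagent, rested 5 h at 37 C, then dosed and kept at 37 C up to 40 h. Nonlytic real-time luminescence from viable cells read at 0, 8, 16, 24, 32 and 40 h.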
A short description of test [12]: qHTS RealTime-Glo MT Cell Viability Assay in HepG2 cells - 40 hour (AID 1224870). Also: nearly all actives have a fitted effect of over 50% in size. Also: potency is read from the fitted curve at half-maximal effect. In outline: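 Real-time viability: cells seeded at 600 per well together with NanoLuc and cell-permeant prosubstrate, compounds added after 5 h incubation. Luminescence tracked at 0, 8, 16, 24, 32 and 40 h of exposure.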
Test [13] in a line: qHTS assay to identify small molecule agonists of the estrogen related receptor signaling pathway with the pleiotropic PPARgamma coactivator (PGC) from Tox21 10K library (AID 1224842). Also: nearly all actives have a fitted effect of over 15% in size. In outline:
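Luminescence from One-Glo (30 min, room temperature) measured after PGC/ERR cells had 18 h at 37 C with pinned compound (23 nL in DMSO). Cells had been seeded at 2,000 per well and pre-incubated 6 h.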

Test [14] deals with Thyrotropin receptor (Homo sapiens) (UniProt P16473). Kind of test: qHTS assay to identify small molecule agonists of the thyroid stimulating hormone receptor (TSHR) signaling pathway (AID 1224843; calls by dose curve; also: nearly all actives have a fitted effect of over 45% in size). In outline: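 Agonist activity read as cAMP rise via d2/cryptate HTRF competition, 1 h room-temperature detection, in HEK293 cells expressing TSHR. Fifteen-point titrations, each run in triplicate, with a 30 min room-temperature incubation beforehand.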
Thyrotropin receptor (Homo sapiens), sequence (P16473 whole entry, looked up): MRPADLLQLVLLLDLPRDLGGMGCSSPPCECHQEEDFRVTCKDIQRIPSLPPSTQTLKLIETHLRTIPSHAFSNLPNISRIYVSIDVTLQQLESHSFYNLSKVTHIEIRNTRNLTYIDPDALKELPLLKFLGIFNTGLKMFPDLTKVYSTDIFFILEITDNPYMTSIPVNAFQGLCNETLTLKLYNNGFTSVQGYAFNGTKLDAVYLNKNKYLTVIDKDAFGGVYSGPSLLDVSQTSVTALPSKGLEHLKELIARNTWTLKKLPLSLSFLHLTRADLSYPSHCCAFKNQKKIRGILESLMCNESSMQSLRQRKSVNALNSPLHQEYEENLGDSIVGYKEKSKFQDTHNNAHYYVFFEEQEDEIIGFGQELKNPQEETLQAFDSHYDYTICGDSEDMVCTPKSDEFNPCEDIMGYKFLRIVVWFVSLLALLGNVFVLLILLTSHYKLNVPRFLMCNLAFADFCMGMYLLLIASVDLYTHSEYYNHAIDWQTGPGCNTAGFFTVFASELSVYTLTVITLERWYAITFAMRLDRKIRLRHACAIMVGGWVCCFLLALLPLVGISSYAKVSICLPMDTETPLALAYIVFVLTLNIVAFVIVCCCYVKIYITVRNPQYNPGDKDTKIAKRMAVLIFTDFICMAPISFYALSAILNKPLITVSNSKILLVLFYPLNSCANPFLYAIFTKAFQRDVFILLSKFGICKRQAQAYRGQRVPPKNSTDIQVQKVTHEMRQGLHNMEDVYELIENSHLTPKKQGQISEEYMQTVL

Test [15] in a line: qHTS assay to identify small molecule agonists of the estrogen related receptor (ERR) signaling pathway from Tox21 library (AID 1224849; calls by dose curve; also: nearly all actives have a fitted effect of over 15% in size). The note with it: ERR reporter cell line, ONE-Glo luciferase, 18 h; at 92.4 µM (top of the series) unless noted. In outline: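 Reporter cells (ERR, NTP source) treated with Tox21 10K compounds 18 h, 37 C. Readout: ONE-Glo luminescence, 30 min RT.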

Test [16] in a line: A CellTox Green Cytotoxicity Assay to monitor cytotoxicity in HEK293 cells - 0 hour (AID 1224869). Also: nearly all actives have a fitted effect of over 50% in size. Also: potency is read from the fitted curve at half-maximal effect. The method, boiled down:
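Homogeneous no-lysis format: HEK293 cell suspension mixed with CellTox Green reagent, seeded, incubated 5 h at 37 C/5% CO2, then dosed by pintool with compound in DMSO.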

Test [17] can be described thus: qHTS assay to identify small molecule agonists of H2AX - cell viability counter screen (AID 1224847; calls by dose curve; also: nearly all actives have a fitted effect of over 30% in size; also: potency is read from the fitted curve at half-maximal effect). In outline: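 Quantitative HTS viability measurement: CHO-K1 wild-type cells in serum (10% FBS) medium, short 3 hr drug exposure at 37C with 0.76% DMSO, CellTiter-Glo luminescent detection.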
A short description of test [18]: qHTS assay to identify small molecule antagonists of the estrogen related receptor signaling pathway with the pleiotropic PPARgamma coactivator (PGC) from Tox21 10K library (AID 1224841; call rule not given here). The method, boiled down:
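In the PGC/ERR line, DMSO solutions of test chemicals are pin-delivered to 2,000 cells/well six hours after dispensing. Following eighteen hours' incubation, One-Glo reagent is added and luminescence recorded.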

Test [19] is described as follows: qHTS assay to identify small molecule antagonists of the estrogen related receptor (ERR) signaling pathway from Tox21 library (AID 1224848). Also: nearly all actives have a fitted effect of over 50% in size. Also: potency is read from the fitted curve at half-maximal effect. The method, boiled down:
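Luciferase luminescence (ONE-Glo, 30 min room temperature) was the read-out. Cells of the NTP-supplied ERR line, 2,000 per well, were given 6 h at 37 C before compound addition in DMSO and 18 h exposure at 37 C.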

Values without a mark were called inactive. Records with an inconclusive call do not appear. Calls of active or inactive are those of the source. Unless noted, calls follow the shape of the dose curve; as a rule, active = well fitted curve in the direction sought with a large enough effect in the repeat runs; inconclusive = weak or mixed curves; inactive = no such curve, though single readings can be large; an effect the other way counts as inactive or inconclusive.
% is scaled to controls: 0 for no effect and ±100 for the full control effect.

Nuclear receptor subfamily 1 group I member 3 (Homo sapiens), sequence (Q14994 whole entry, looked up): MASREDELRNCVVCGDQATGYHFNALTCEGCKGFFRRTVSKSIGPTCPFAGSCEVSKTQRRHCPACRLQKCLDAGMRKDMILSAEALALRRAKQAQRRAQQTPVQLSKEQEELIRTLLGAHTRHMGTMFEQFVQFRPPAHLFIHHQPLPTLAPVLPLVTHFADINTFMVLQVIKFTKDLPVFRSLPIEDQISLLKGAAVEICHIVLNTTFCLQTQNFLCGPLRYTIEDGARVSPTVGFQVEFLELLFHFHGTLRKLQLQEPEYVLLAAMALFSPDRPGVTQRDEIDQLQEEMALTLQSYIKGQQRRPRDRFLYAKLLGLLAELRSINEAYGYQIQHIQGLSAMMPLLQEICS
Luciferin 4-monooxygenase (Photinus pyralis), sequence (P08659 whole entry, looked up): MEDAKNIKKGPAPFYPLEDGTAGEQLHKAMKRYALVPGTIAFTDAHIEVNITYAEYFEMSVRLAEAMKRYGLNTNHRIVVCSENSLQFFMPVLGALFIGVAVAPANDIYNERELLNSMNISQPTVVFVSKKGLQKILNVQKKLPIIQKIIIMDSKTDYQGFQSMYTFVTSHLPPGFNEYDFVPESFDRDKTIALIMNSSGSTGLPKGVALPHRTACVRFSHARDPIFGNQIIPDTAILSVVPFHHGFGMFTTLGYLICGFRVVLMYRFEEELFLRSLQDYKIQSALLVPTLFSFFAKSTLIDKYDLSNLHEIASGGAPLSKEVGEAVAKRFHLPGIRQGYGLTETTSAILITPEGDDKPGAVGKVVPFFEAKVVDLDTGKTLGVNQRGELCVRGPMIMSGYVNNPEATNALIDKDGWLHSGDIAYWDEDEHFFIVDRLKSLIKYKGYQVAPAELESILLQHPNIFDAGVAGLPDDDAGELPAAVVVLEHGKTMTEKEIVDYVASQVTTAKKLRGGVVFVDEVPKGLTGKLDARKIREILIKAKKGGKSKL

With `O=C(c1ccc(O)cc1)c1ccc(Cl)cc1`, the results for the Potency in test [1], in test [5] and in [11] were 64.7 µM (active), 49.6 µM (active) and 25.1 µM (active), respectively. Moreover, the Potency result in test [2], in [3], in test [4], in [6], in test [7] and in [8] was “inactive” in each case. Further, the Potency entry in test [10] and in test [12] was “inactive” each time. Further, in test [9], the compound was classed as inactive.
On to `CC(C)c1nnc2ccc(-c3ocnc3-c3cc(F)ccc3F)cn12`, for which the Potency result in test [1], in [2], in test [3], in test [4], in [6] and in [13] was “inactive” throughout. Further, the Potency entry in test [14], in [10], in test [16] and in [12] was “inactive” each time. Besides, the Potency in test [5] was 48.6 µM (active); in [11], 21.9 µM (active). Also, in [9], the result was inactive. The activity change, positive = activation in test [15] was -31.4%.
With `Cc1c(C(=O)NN2CCCCC2)nn(-c2ccc(Cl)cc2Cl)c1-c1ccc(Cl)cc1`, the Potency result in test [1], in [2], in [3], in test [5], in test [6] and in [14] was “inactive” throughout. Also, the Potency result in [17], in test [10], in test [16] and in [12] was “inactive” in each case. For the same compound, the Potency in test [4] was 23.7 µM (active); in test [7] it was 21.3 µM (active).
As to `CC(C)OCC1CO1` (centres undefined), the Potency result in [1], in test [2], in [3], in test [4], in [5] and in test [6] was “inactive” throughout. For the same compound, the Potency result in test [18], in test [13], in test [7], in test [8], in test [17] and in test [19] was “inactive” throughout. Further, the Potency entry in test [10], in [11], in test [16] and in test [12] was “inactive” each time. Further, in [9], the compound was called inactive. Besides, in test [15], the activity change, positive = activation was -0.395%.
Turning to `O=C(N[C@@H](c1ccccc1)[C@@H]1CCCCN1)c1cccc(C(F)(F)F)c1Cl`, the Potency entry in test [1], in [5], in test [13], in [14], in [7] and in test [16] was “inactive” each time. Besides, the Potency in test [2] is 61.1 µM (active); in test [3] it was 61.1 µM (active); in [4], 48.6 µM (active); in test [19] it was 30.6 µM (active); in test [10], 43.6 µM (active); in test [11], 24.5 µM (active). For the same compound, the Potency in test [12] was 43.6 µM (active). Moreover, in test [9], the call was inactive. For the same compound, the activity change, positive = activation in [15] was -38.1%.
With `CC(=N\O)/C(C)=N/O`, the Potency result in [1], in test [2], in test [3], in [4], in test [5] and in test [6] was “inactive” in each case. The Potency result in test [14], in test [7], in [8], in test [11], in [16] and in test [12] was “inactive” throughout.
Regarding `CCCOC(=O)c1ccc(N)cc1`, the Potency entry in [1], in test [2], in test [3], in test [4], in test [6] and in test [18] was “inactive” each time. For the same compound, the Potency result in test [13], in [14], in [8], in test [17], in test [11] and in test [16] was “inactive” throughout. Besides, in test [12], the Potency result was “inactive”. For the same compound, in test [9], the outcome was inactive. Besides, the activity change, positive = activation in test [15] was -13.8% [at 42.5 µM].
Regarding `CCCCCCCCCCCCCCC[C@H](O)[C@@H](N)CO`, the Potency result in [1], in [2], in test [3], in test [4], in [5] and in test [6] was “inactive” each time. For the same compound, the Potency result in test [14] and in [8] was “inactive” each time. In addition, the Potency is 49.2 µM (active) in test [17], 23.9 µM (active) in test [11] and 19 µM (active) in [16].

These data come from PubChem BioAssay (Tox21).
